Experimental data taken from paper PMC4336329 (PLoS ONE, 2015).
The whole screen tested about 310,000 compounds, of which about 14,000 (4.5%) showed an effect of 50% or more. The effect is printed as a negative number. This excerpt belongs to a sample that is enriched for strong results.

What follows are compounds tested against human ether-à-go-go-related gene (hERG) potassium channel (human, UniProt Q12809) (assay: primary screen, population patch clamp on CHO cells stably expressing hERG; higher = less effect of the substance).
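Note: peak tail current of the secondary pulse compared with the same well before compound.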

Chain of human ether-à-go-go-related gene (hERG) potassium channel (Q12809 whole entry, looked up): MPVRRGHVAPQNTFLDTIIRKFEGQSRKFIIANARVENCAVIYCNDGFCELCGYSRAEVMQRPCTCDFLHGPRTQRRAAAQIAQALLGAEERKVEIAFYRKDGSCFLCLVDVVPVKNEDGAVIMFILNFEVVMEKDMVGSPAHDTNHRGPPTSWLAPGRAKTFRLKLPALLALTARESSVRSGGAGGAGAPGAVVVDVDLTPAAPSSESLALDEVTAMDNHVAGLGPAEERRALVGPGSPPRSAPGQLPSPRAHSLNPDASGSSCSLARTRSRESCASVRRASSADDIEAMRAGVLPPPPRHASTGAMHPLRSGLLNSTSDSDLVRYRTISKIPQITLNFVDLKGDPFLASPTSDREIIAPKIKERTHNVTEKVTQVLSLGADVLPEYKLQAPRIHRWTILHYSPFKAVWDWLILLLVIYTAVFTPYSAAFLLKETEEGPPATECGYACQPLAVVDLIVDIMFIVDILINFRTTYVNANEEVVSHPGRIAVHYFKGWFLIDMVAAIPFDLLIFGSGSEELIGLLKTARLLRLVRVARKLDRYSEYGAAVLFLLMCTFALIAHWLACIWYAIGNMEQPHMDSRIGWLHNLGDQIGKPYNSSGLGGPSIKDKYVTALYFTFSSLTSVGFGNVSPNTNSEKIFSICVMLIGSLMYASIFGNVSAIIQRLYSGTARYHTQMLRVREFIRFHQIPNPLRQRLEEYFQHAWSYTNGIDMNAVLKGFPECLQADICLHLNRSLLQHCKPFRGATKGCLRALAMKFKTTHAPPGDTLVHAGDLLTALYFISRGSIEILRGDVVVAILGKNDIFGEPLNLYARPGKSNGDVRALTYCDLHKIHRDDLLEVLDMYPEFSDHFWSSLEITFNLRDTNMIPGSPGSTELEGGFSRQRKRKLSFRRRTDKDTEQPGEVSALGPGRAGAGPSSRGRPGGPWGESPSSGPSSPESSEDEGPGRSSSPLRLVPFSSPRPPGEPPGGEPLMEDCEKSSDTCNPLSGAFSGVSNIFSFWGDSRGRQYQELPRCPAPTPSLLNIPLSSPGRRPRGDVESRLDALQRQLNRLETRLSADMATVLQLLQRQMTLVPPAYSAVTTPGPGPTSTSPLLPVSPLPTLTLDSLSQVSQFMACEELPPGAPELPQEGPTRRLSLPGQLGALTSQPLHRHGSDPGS

| SMILES | hERG current change (%, negative = inhibition) at 10uM |
| --- | --- |
| CCN(c1ccccc1)S(=O)(=O)c1cccc(C(=O)N(C)CCOc2ccccc2)c1 | -3.95% |
| CCOC(=O)c1[nH]c2ccc(OCC)cc2c1NC(=O)CN1CCC2(CC1)OCCO2 | -25.7% |
| CC1CCCCN1C(=O)C1CCN(c2nc(-c3ccccc3)nc3c2CCC3)CC1 (centres unmarked) | -42.4% |
| CCC(=O)N1CCc2cc(S(=O)(=O)CCC(=O)NCCc3ccc(OC)c(OC)c3)ccc21 | -0.229% |
| Cc1ccc(N2C(=O)C3C(C2=O)C(C(=O)c2ccc(Cl)cc2)N2CCCC32)cc1 (centres unmarked) | 2.31% |
| CCCCn1c(Cc2ccccc2)nnc1SCC(=O)N1CCOCC1 | 0.754% |
| c1ccc(Oc2ccc(-c3ccnc4ncnn34)cc2)cc1 | 10.7% |
| N#Cc1cccc(Nc2c3c(nc4ccccc24)CCCC3)c1 | -74.8% |
| O=C(Nc1cc2c3c(c1)CC(=O)N3CCC2)C1CCCCC1 | -5.43% |
| CCc1cc(C(=O)N2CCN(c3ncc(C(F)(F)F)cc3Cl)CC2)sc1C | -3.1% |
| CCOc1ccc(Br)cc1/C(C)=N\NC1=NCCN1.Cl | -48.6% |
| CCCCN(C)CCN1C(=O)C2C(C(=O)Nc3ccc(C)cc3)C3C=CC2(O3)C1C(=O)NC1CCCCC1 (centres unmarked) | -26.1% |
| O=C(Nc1cccnc1)Nc1cc(Cl)cc(Cl)c1 | 6.81% |
| Cc1ccccc1CN1CCC(CNC(=O)C2CCCN(c3ncnc4c3nc3n4CCCCC3)C2)CC1 (centres unmarked) | -7.3% |
| CCn1cc(CNC(=O)c2cc(-c3ccccc3OC)nc3ccccc23)c(C)n1 | -19.5% |
| CN(C)CCCN(C(=O)c1cc(-c2cccs2)nc2ccccc12)c1nc2ccc(F)cc2s1.Cl | 5.59% |
| Cc1ccc2c(c1)C1CN(C)CCC1N2S(=O)(=O)c1ccc(C(C)C)cc1 (centres unmarked) | -73.4% |
| COc1ccc(CC2(CO)CCN(Cc3cnn(C)c3C)CC2)cc1 | -21.6% |
| O=C(c1cnc2n(c1=O)CCS2)N1CCN(C(c2ccccc2)c2ccc(Cl)cc2)CC1 (centres unmarked) | -52.4% |
| COc1ccc(NC(=O)CCCn2c(=O)c3sccc3n(Cc3cccc(C)c3)c2=O)cc1 | 12.7% |
| N=c1c(C(=O)NCc2ccc(F)cc2)cc2c(=O)n3ccccc3nc2n1CCCN1CCOCC1 | -83% |
| COc1ccc(OCC(=O)N/N=C(\C)CC(=O)Nc2ccc(OC)cc2[N+](=O)[O-])cc1 | -93.8% |
| Cc1ccc(C(=O)CCC(=O)Nc2cccnc2)cc1C | 12.4% |

| SMILES | hERG current change (%, negative = inhibition) at 10uM |
| --- | --- |
| COc1cccc2c(C)cc(N3CCCCCC3)nc12 | -52.9% |
| Cl.N=c1n(CCN2CCOCC2)c2ccccc2n1CC(O)COc1ccccc1 (centres unmarked) | -39.3% |
| CN1C(CC(=O)c2ccccc2)CCCC1CC(O)c1ccccc1 (centres unmarked) | -82.4% |
| CCOC(=O)C1=C(C)OC(N)=C(C#N)C1c1cccs1 (centres unmarked) | 8.62% |
| O=C(NC1CCCC1)C(c1cccnc1)N(C(=O)c1csnn1)C1CC1 (centres unmarked) | 4.97% |
| COc1cc(NC(=O)CCN2CCN(C/C=C/c3ccccc3)CC2)cc(OC)c1 | -69.3% |
| N#Cc1ccccc1OCC(=O)Nc1cccc(S(=O)(=O)N2CCCC2)c1 | 5.17% |
| O=C(CN1CCN(C(=O)C2CCCO2)CC1)Nc1ccc(Cl)cc1 (centres unmarked) | -40.9% |
| COc1ccc(CN2CN(c3ccc(Cl)cc3)C(=O)N(n3cnnc3)C2)cc1 | -38.6% |
| Nc1nnnn1/N=C/c1cccs1 | 3.28% |
| O=S1(=O)CCC(N=Nc2c(O)n(Cc3ccccc3)c3ccccc23)C1 (centres unmarked) | -25.1% |
| Cc1ccnc(NS(=O)(=O)c2cccc([N+](=O)[O-])c2)c1 | 0.0315% |
| O=C(c1ccccc1)n1ccn(-c2ccccc2)c1=S | -14.9% |
| CCn1c(SCc2nc(-c3ccc(OC)c(OC)c3)no2)nnc1-c1cccs1 | -40.1% |
| C/C(=N\NC(=O)c1nc2ccccn2c1C)c1ccc2c(c1)OCO2 | -18.5% |
| Cc1ccc(S(=O)(=O)NNC(=O)C2COc3ccccc3O2)cc1 (centres unmarked) | 5.24% |
| COC(=O)c1ccc(N2CCN(C)CC2)c(NC(=O)c2ccc(Br)o2)c1 | -55.8% |
| O=C(OCc1ccc([N+](=O)[O-])cc1)C1CC(=O)N(Cc2ccccc2Cl)C1 (centres unmarked) | -66.4% |
| CCCCN(C(=O)CN1C(=O)C2CC=CCC2C1=O)c1c(N)n(CCC)c(=O)[nH]c1=O (centres unmarked) | 4.14% |
| CCCCn1c(=O)c(CCC(=O)OCC(=O)NC(=O)NCCC(C)C)nc2ccccc21 | -9.31% |
| CCc1cccc(N(C(=O)c2csnn2)C(C(=O)NC(C)(C)C)c2ccccn2)c1 (centres unmarked) | 1.65% |
| CCc1nc2c(n1O)CCc1nonc1-2 | 4.58% |
| CCCCNC(=O)Nc1nnc(-c2ccc(OCC)cc2)o1 | 10.1% |

| SMILES | hERG current change (%, negative = inhibition) at 10uM |
| --- | --- |
| CCCc1nnc(NC(=O)c2cc(OC)cc(OC)c2)s1 | -4.25% |
| CNC(=O)c1ccsc1NC(=O)CS(=O)(=O)c1ccc(Cl)cc1 | -38.6% |
| O=C(Nc1ccccc1)N(CCc1nc2ccccc2[nH]1)C1CCCC1 | -24% |
| Cn1c(=NC(=O)COc2ccccc2)sc2ccccc21 | -8.07% |
| COc1ccccc1OC(=O)c1ccc(SC)cc1OC | -24% |
| COC(=O)c1ccc(OC)c(CSc2nnc(COc3ccccc3)o2)c1 | -17.7% |
| Br.O=C(CN1C2=NCCN2c2ccccc21)C12CC3CC(CC(C3)C1)C2 | -72.7% |
| COc1ccc(-c2[nH]ncc2CN2CCCC(C(=O)c3cccc(OC)c3)C2)cc1 (centres unmarked) | -67.3% |
| COCCn1c(C)cc(C(=O)CSc2nnc(C3CC3)n2C2CC2)c1C | 5.4% |
| CCn1c(SCC(=O)NCc2cccs2)nnc1-c1cccs1 | -20.9% |
| Cc1ccc(CNS(=O)(=O)CCNC(=O)c2ccccc2)cc1 | -33.5% |
| CCOC(=O)N1CCN(C(=O)COc2cccc3c2CCN(Cc2ccccc2F)C3=O)CC1 | -31.4% |
| CN1CCN(C(=O)/C(=C\c2cccs2)NC(=O)c2ccccc2)CC1 | -75.3% |
| O=C(NCc1ccco1)/C(=C/c1ccc([N+](=O)[O-])cc1)NC(=O)c1ccco1 | -69.5% |
| CSc1ccc(CCNS(=O)(=O)c2c(C)[nH]c(C)c2C(=O)N2CCCCC2)cc1 | -15.2% |
| Cc1cc(C(F)(F)F)n2ncc(-c3cccc(Br)c3)c2n1 | 22.6% |
| CCOc1cc(/C=N/NC(N)=O)cc(Br)c1OCc1ccccc1 | 3.4% |
| CC(/C=C/c1ccc2c(c1)OCO2)=N\NC(=O)c1ccccc1 | 10.3% |
| O=C(Nc1ccc(Cl)cn1)c1ccc(Br)c(S(=O)(=O)N2CCCCC2)c1 | 18.7% |
| c1cnc2ccc(-c3ccc4ncccc4c3)cc2c1 | -5.61% |
| O=C(Nc1nc(-c2ccc(Cl)cc2)cs1)c1cccnc1 | 5.68% |
| C/C=C/c1ccc(OCCCCOc2ccccc2C(C)=O)c(OC)c1 | -12.1% |
| Cc1nc2ccccc2c(=O)n1-c1ccccc1[N+](=O)[O-] | 17.2% |

| SMILES | hERG current change (%, negative = inhibition) at 10uM |
| --- | --- |
| COC(=O)NCC(c1cccnc1)N1CCN(c2ccccc2)CC1 (centres unmarked) | -13.3% |
| COc1ccccc1-n1cnc2cc(NS(=O)(=O)c3ccc(Br)cc3)ccc21 | -3.3% |
| Cc1cc(C(=O)OCC(=O)N2CCN(C(=O)c3ccco3)CC2)c(C)n1-c1ccc(F)cc1 | -66.4% |
| O=C(Cc1ccccc1)Nc1ccc(NC(=O)c2ccc(Br)cc2)cc1 | 15.4% |
| CCOc1ccc(-n2c(SCc3nc(-c4cccs4)no3)nnc2-c2ccncc2)cc1 | -59.7% |
| Cc1cc(NCCO)c2ccccc2n1.Cl | 6.81% |
| CCOc1ccc(NC(=S)NC(=O)c2cncc(Br)c2)cc1 | 10.1% |
| O=C(O)CCC(=O)NCc1ccc(F)cc1 | -7.12% |
| COC(=O)C1C(O)=C(C=Nc2ccc3ccccc3c2)C(=O)CC1(C)C (centres unmarked) | -8.23% |
| CCN(CC)CCNC(=O)c1c(C)oc2cc(Br)c(OC)cc12 | -32.1% |
| Cc1ccc(CS(=O)Cc2ccc(C(=O)N3CCN(c4ccc(F)cc4)CC3)o2)cc1 (centres unmarked) | -52.9% |
| CCCCCCNCc1cccc(Br)c1.Cl | -11.3% |
| Cc1ccc(N/N=C(\C#N)C(=N)N2CCCCCC2)cc1 | 12.7% |
| CCn1cc(CNC(=O)/C=C/c2ccc([N+](=O)[O-])cc2)cn1 | -33.6% |
| Cc1cccc(Nc2ncnc(N)c2[N+](=O)[O-])n1 | 17.8% |
| O=C(O)c1cc(S(=O)(=O)N2CCCCC2)sc1Cl | 17% |
| CN(Cc1ccc(-n2cccn2)cc1)Cc1cn(C)nc1-c1ccccc1F | -74.9% |
| COc1cccc(-c2nn(-c3ccccc3)cc2CN(C)Cc2ccon2)c1 | 9.02% |
| Cc1ccc(N2C(=N)SCC2=O)cc1Cl | -70.6% |
| CN1[C@@H]2CC[C@H]1CC(OC(=O)c1c[nH]c3ccccc13)C2.Cl (some centres unmarked) | -48.1% |
